The panel holds about 83,000 compounds, 20% with a hit somewhere; the sample as a whole holds those more often.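 Growth was measured after 48 h exposure to one concentration of compound in 96-well plates. Values under 10 count as active.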 Activity calls are given as the source filed them.
System: SR leukemia
Test: NCI-60 one-dose screen, 48 h (100 = growth as untreated, 0 = no growth, -100 = all killed)
Conditions: 10 µM
Experimental: Growth inhibition of the SR human tumor cell line is measured as a screen for anti-cancer activity. Cells are grown in 96 well plates and exposed to the test compound for 48 hours. Compounds are tested at a single concentration, which is 10^-5 M for most compounds. The reported endpoint is percent growth (GI% or GIPRCNT), where numbers from 0 - 100% represent growth inhibition, and numbers from -100% - 0 represent cell death. For example, a value of 40 represents 60% growth inhibition. A value of 0 means no net growth occurred over the course of the experiment. A value of -40 indicates 40% of cells at the beginning of the experiment died by the end of the experiment. A value of -100 means all cells are dead at the end of the experiment.
NCI-60 Human Tumor Cell Lines Screen was performed using the standard one-dose NCI protocol, which is described in more detail at https://dtp.cancer.gov/discovery_development/nci-60/default.htm.
Compounds with GIPRCNT values below 10 were considered active. Activity score was based on GIPRCNT using the following formula: […]
Score is 0 for GIPRCNT values of 100 or above, 50 for GIPRCNT values of 0, and 100 for GIPRCNT values of -100.

SMILES | growth
COc1cc(C(=O)n2nc(N)c3c(C)cc(C)nc32)cc(OC)c1OC | 13% (inactive)
COc1cc(OC)cc(-c2n/c(=C\c3c(O)[nH]c4ccc(OC)cc34)cc3c2=Nc2ccccc2-3)c1 | 9.3% (active)
COc1cc(-c2cc(/C=C/C(C)=O)[nH]n2)cc(OC)c1OC | 4.57% (active)
CCOC(=O)Cn1nnc(-c2ccc(OCc3ccccc3F)cc2)n1 | 35.4% (inactive)
CCOC(=O)c1ccc(NC(=O)Nc2nncs2)cc1 | 9.88% (active)
CCOC(=O)[C@@H]1[C@H](c2ccccc2)[C@H]([N+](=O)[O-])[C@H](c2cn(-c3ccccc3)nc2C)N1Cc1ccccc1 | 46.9% (inactive)
O=C1NN(c2ccccc2)C(c2cccnc2)=N/C1=C\c1cccnc1 | 73.6% (inactive)
CCCCCCCCCCSC(=N)N (tested in a mixture with another compound) | -26.7% (active)
CC(C)c1[nH]nc2c(NCc3ccc(-c4ccccn4)cc3)nc(SCCN(C)C)nc12 | -10.3% (active)
O=C(Cn1ccc(=O)[nH]c1=O)c1ccc([N+](=O)[O-])o1 | 73.9% (inactive)
Cc1ccc(C)c2c1sc1nc3n[nH]c(N)c3c(=N)n12 | 97.6% (inactive)
N=C(N)c1ccc(-c2ccc(-c3cccs3)s2)nc1 | -9.12% (active)
COc1ccc(-c2cn[nH]c2-c2cc(OC)c(OC)c(OC)c2)cc1 | 3.17% (active)
O=C(c1ccc(Cl)cc1)c1no[n+]([O-])c1C(=O)c1ccc(Cl)cc1 | -18.5% (active)
Cc1cn(C(=O)/C(Cl)=C(/Cl)C(=O)O)c2ccccc12 | 101% (inactive)
O=C1/C(=C/c2ccc(O)cc2)CSc2ccc(Cl)cc21 | 62.7% (inactive)
CCc1cc2n(n1)-c1ncc(C(=O)OC)cc1Oc1ccccc1-2 | 93.9% (inactive)
CC(C)C[C@H](NC(=O)Cn1ccc2ccccc2c1=O)B(O)O | 9.81% (active)
CCCc1ccnc(NS(=O)(=O)c2ccc(N)cc2)n1 | 72.2% (inactive)
C[C@@H]1N=C(c2ccc(Br)cc2)Nc2nc3ccccn3c2C1=O | 30% (inactive)

SMILES | growth
CC1(CO)CCCC12OCCO2 (stereo not given) | 93.3% (inactive)
N=C(N)c1ccc(-c2ccc(-c3ccccc3)s2)s1 | -40% (active)
Cc1ccc(Cl)cc1Nc1nc(C(F)(F)F)ccc1C(=O)N/N=C/c1c(Cl)cccc1Cl | 123% (inactive)
COc1cc(/C=C2\C(=O)Nc3cc(C)c(O)cc32)cc(OC)c1OC | 21.4% (inactive)
Cc1cc(C)c2nc(C)c(C)[n+]([O-])c2c1 | 82.3% (inactive)
CN1CCN(c2nc(-c3cccnc3)nc3sc4c(c23)CCCCCC4)CC1 | 34.2% (inactive)
COc1ccc(-c2nnc(N3CCN(C(=O)CN4CCN(c5ccc(Cl)cc5)CC4)CC3)nc2-c2ccc(OC)cc2)cc1 | 54.2% (inactive)
O=C1CC[C@@H](C(=O)N[C@H]2CSSC[C@@H](C(=O)N/C=C/c3ccc(O)cc3)NC(=O)[C@H](Cc3ccccc3)NC(=O)[C@@H]3CCCN3C(=O)[C@@H]3CCCN3C2=O)N1 | 99.1% (inactive)
N#Cc1ccc(-n2cnc(NC(=O)[C@H]3CCN(C#N)C3)c2)cc1 | 6.48% (active)
C/C(=N\NC(N)=S)C(C)(C)O | 81.2% (inactive)
COc1cc(-c2cc(-c3cc(OC)c(OC)c(OC)c3)nc3nc(N)[nH]c(=O)c23)ccc1Oc1ccnc2cc(Cl)ccc12 | 5.24% (active)
Cn1cnc([N+](=O)[O-])c1/C=C1\Oc2ccc(Cl)cc2C1=O | 20.7% (inactive)
COc1ccc(C2C=C(c3ccc(Cl)c(Cl)c3)N=C3SC(C)=CN32)cc1OC (stereo not given) | 61.9% (inactive)
COc1cc(-c2nc3ccccc3[nH]2)ccc1OCC(=O)N=Nc1c(O)[nH]c2ccccc12 | -5.28% (active)
COc1ccc(-c2nnc(COc3ccc(NC(=O)Nc4ccccc4)cc3F)o2)cc1 | 36.1% (inactive)
CCCc1c(C)nc2scc(-c3ccc(Cl)cc3)n2c1=O | 83.1% (inactive)
COc1cccc2c1O/C(=C\c1ccc([N+](=O)[O-])s1)C2=O | 8.26% (active)
CC1(C)Cc2c(cn(Cc3ccccc3)c2-c2ccccc2)-c2oncc21 | 86.8% (inactive)
COc1ccc(C(=O)/C=C/c2cc(-c3ccc4c(c3)OCO4)n[nH]2)cc1OC | -5.36% (active)
Nc1nc(SCC#CCCl)c2[nH]cnc2n1 | 29.9% (inactive)

Reference: PubChem BioAssay (NCI)
